Assay outcomes deposited in PubChem by The Scripps Research Institute Molecular Screening Center.
A selection: hits, their analogues and other compounds. The true share with any hit is near 2.2%.
HTR5A inv ctr – HTR5A inverse agonists in luminescence cell assay, primary screen, counter-screen for OPRM1-OPRD1 heterodimer inverse agonist project, full-deck HTS; 5-hydroxytryptamine receptor 5A (Homo sapiens), P47898; HTR5A cell line, inverse agonism; inhibition, % at 9.3 µM; 340,000 compounds, 0.083% hits; in the data active = inhibition mostly above about 23%, no sharp cut-off; inactive = mostly below about 18%
MOR-DOR inv ag – inverse agonists of MOR-DOR heterodimerization, primary screen, cell-based, luminescence | Mu-type opioid receptor (Homo sapiens) + Delta-type opioid receptor (Homo sapiens), … | cell-based MOR-DOR heterodimer luminescence, inverse agonism | inhibition, % at 9.3 µM | 340,000 compounds, 0.21% hits | AID 504357, 2011; in the data active = inhibition above about 22%, passing the limit was not always enough
HTR5A ag – HTR5A agonists in luminescence cell assay, primary screen, counter-screen for OPRM1-OPRD1 heterodimer agonist project, full-deck HTS | AID 504692, 2011 | cell-based | 5-hydroxytryptamine receptor 5A (Homo sapiens), P47898 | activation, % at 9.3 µM | 340,000 compounds, 0.61% hits; in the data active = activation mostly above about 9.5%, no sharp cut-off; inactive = mostly below about 7.6%
sPLA2-III inh – human group III sPLA2 inhibitors, primary screen, biochemical, QFRET, BODIPY PC-A2 liposome substrate. Group 3 secretory phospholipase A2 (Homo sapiens), Q9NZ20. QFRET BODIPY PC-A2 liposome hydrolysis, fluorescence. inhibition, % at 12.2 µM. 370,000 compounds, 0.56% hits. AID 743126, 2013;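 active = inhibition above mean plus 3 SD of compounds lying within the high and low control bounds, cut at about 19% in these data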
Target sequence (Q9NZ20 whole entry, looked up): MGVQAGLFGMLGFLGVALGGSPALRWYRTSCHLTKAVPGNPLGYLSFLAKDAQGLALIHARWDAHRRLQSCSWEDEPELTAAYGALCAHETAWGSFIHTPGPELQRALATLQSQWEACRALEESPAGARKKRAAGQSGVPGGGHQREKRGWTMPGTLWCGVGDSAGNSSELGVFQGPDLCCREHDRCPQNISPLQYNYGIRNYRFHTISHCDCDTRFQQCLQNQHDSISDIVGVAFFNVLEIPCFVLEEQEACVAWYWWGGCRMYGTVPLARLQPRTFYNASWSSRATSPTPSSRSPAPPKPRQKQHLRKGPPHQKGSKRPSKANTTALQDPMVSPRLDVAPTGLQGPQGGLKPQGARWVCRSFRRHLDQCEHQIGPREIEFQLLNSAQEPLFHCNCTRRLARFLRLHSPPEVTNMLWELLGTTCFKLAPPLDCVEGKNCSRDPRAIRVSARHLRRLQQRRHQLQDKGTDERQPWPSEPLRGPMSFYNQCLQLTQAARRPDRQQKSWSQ
MOR-DOR ag – agonists of OPRM1-OPRD1 heterodimerization, primary screen, cell-based, luminescence; Mu-type opioid receptor (Homo sapiens) + Delta-type opioid receptor (Homo sapiens), …; cells; activation, % at 9.3 µM; 340,000 compounds, 0.3% hits; in the data active = activation above about 18%
HTR2A ag – mouse Htr2a agonists via beta-arrestin recruitment, primary screen, cell-based, luminescence; CHO-K1 mHTR2A beta-arrestin complementation; percent of 30 µM serotonin response; activation, % at 7.6 µM; 360,000 compounds, 0.66% hits; AID 624169, 2012;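 active = activation above a run cutoff, the mean activation of all tested compounds plus 3 SD, cut at about 14% in these data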
sPLA2 confirm – human group III sPLA2 inhibitors, confirmation, biochemical, QFRET, triplicate; shares compounds with sPLA2-III inh; recombinant hGIII-sPLA2, BODIPY PC-A2 QFRET fluorescence; inhibition, % at 12.2 µM; 2,000 compounds, 34% hits; AID 743280, 2014;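 active = mean inhibition across triplicates above the hit cutoff set in the earlier primary screen, cut at about 19% in these data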
535nm interf – 535nm fluorescence optical interference, confirmation, artefact control for HGIII-sPLA2 inhibitor project, biochemical, QFRET; shares compounds with sPLA2-III inh; BODIPY FL product fluorescence interference; inhibition, % at 12.2 µM; 2,000 compounds, 8.5% hits; AID 743282, 2014;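 active = average inhibition above the solvent-only control mean plus 3 SD, cut at about 6% in these data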
BODIPY interf DR – 535nm fluorescence optical interference, dose response, artefact control for HGIII-sPLA2 inhibitor project, biochemical, QFRET. shares compounds with sPLA2-III inh. IC50, µM. BODIPY FL product fluorescence interference, cell-free. 240 tested, under 10 active;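 active = IC50 at or below 10 µM; inactive = IC50 above 10 µM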
Hits are given with their value; - = inactive; . = no result shown.

SMILES | HTR5A inv ctr | MOR-DOR inv ag | HTR5A ag | sPLA2-III inh | MOR-DOR ag | HTR2A ag | sPLA2 confirm | 535nm interf | others
O=C(OCc1cn(Cc2ccc(F)cc2F)nn1)N1CCCC1 | . | . | . | - | . | . | . | .
CC1CCC2(CC1)CCN(CCCOC(=O)Nc1cccc(C(F)(F)F)c1)C2=O (stereo not given) | . | . | . | - | . | . | . | .
CCSc1nnc([C@@H](NC(=O)OC(C)(C)C)C(C)C)o1 | - | - | - | 19.4 | - | - | - | -
COC(=O)C1CN(Cc2ccc(F)cc2)CCS(=O)(=O)N1Cc1cn(Cc2ccccc2)nn1 (stereo not given) | . | . | . | - | . | . | . | .
CCCN1C(=O)/C(=C2/C=Cc3ccccc3N2CC)SC1=S | - | - | - | 21 | - | - | 51 | 13
COc1ccc(C(=O)N/N=C/c2c[nH]c3ccccc23)cc1 | - | - | - | - | - | - | . | .
C/C(=N\NC(=O)c1ccc(N(C)C)cc1)c1ccc(C)c(C)c1 | - | - | - | 31 | - | - | - | -
CCc1ccc(NS(=O)(=O)c2ccc(OC)c3ncccc23)cc1 | - | - | - | - | - | - | . | .
O=C(NCc1ccccc1)[C@@H]1CCCN1C(=O)[C@H]1CCCN1C(=O)c1ccccc1F | . | . | . | - | . | . | . | .
CCN1Cc2nnn(Cc3ccccc3)c2-c2cc(N3CCCC3)ccc2S1(=O)=O | . | . | . | - | . | . | . | .
O=C(COC(=O)CNC(=O)c1sc2ccccc2c1Cl)NC1CCS(=O)(=O)C1 (stereo not given) | - | - | - | - | - | - | . | .
CCCN1C[C@@H](C)[C@@H](OC)CN(C)C(=O)c2ccc(NC(=O)c3cccc(F)c3)cc2OC[C@H]1C | . | . | . | 20 | . | - | - | -
COC(=O)CC[C@@H](/C=C/C(=O)OC(C)(C)C)Sc1ccc(C(C)(C)C)cc1 | . | . | . | - | . | . | . | .
COc1ccc(N2CCN(CCCNC(=O)Cc3ccc(C(F)(F)F)cc3)CC2)cc1 | . | . | . | - | . | . | . | .
COc1ccccc1OCC(=O)Nn1c(=S)[nH]c2ncccc2c1=O | - | - | - | 24 | - | - | - | -
Cc1ccc(OCCN2C(=O)c3ccccc3C2=O)cc1 | - | - | - | - | - | - | . | .
CCOC(=O)NN1C(=O)c2ccccc2NC1c1ccccc1 (stereo not given) | - | - | - | 30 | - | - | - | -
CCOC(=O)c1cc(N)cc([N+](=O)[O-])c1 | - | - | - | 23 | - | - | - | -
COc1ccc(NC(=S)NNC(=O)CNc2ccc(Cl)cc2)cc1 | - | - | - | 29 | - | - | 35 | 7.4
CC1(c2nnnn2Cc2ccccc2)CSCC(=O)N1Cc1cccs1 (stereo not given) | . | . | . | - | . | . | . | .
COc1ccc(C(=O)N/N=C/c2cc3ccccc3[nH]c2=S)cc1 | - | - | - | 44 | - | - | 35 | 10
O=C1/C(=C\c2cccc(O)c2)SC(=S)N1Cc1ccccc1 | - | - | - | - | - | - | . | .
CC(C)NC(=O)c1ccccc1NC(=O)/C=C/c1cccc([N+](=O)[O-])c1 | - | - | - | 23 | - | - | - | -
O=C(OC12CCCN(C1)/C(=C/c1cccc(Cl)c1)C2)c1ccno1 (stereo not given) | . | . | . | - | . | . | . | .
CC(=O)c1ccc(NC(=O)CNCC(c2ccccc2)N(C)C)cc1 (stereo not given) | - | - | - | - | - | - | . | .
SMILES | HTR5A inv ctr | MOR-DOR inv ag | HTR5A ag | sPLA2-III inh | MOR-DOR ag | HTR2A ag | sPLA2 confirm | 535nm interf | others
COc1ccc(CN2CN3Cc4cc(OC)ccc4C3CS2(=O)=O)cc1 (stereo not given) | . | . | . | - | . | . | . | .
Cc1ccccc1OCC(=O)Nc1ccc2c(c1)OCO2 | - | - | - | 22.7 | - | - | - | -
CC(C)(C)c1ccc(-c2nnc(SCC(=O)Nc3ccc(S(=O)(=O)Nc4nccs4)cc3)n2-c2ccc(Cl)cc2)cc1 | . | . | . | - | . | . | . | .
N#CC(C#N)=c1ccc2c(c1)NC1(CCCCC1)N=2 | - | - | - | 38 | - | - | 61 | 18
Cc1cc(C(=O)NCC(=O)OCC(=O)N(C(C)C)C(C)C)ccc1[N+](=O)[O-] | - | - | - | 21 | - | - | - | -
N/C(COc1cc(Cl)cc(Cl)c1)=N\O | - | - | - | 21 | - | - | - | -
COc1ccc(Br)cc1CSC(=N)N | - | - | - | 33 | - | - | - | -
CCC(C)NC(=O)c1ccc(NC(=O)C2=C(C)OCCS2)cc1 (stereo not given) | - | - | - | 21 | - | - | - | -
O=C(NC1CCN(Cc2ccccc2)CC1)c1ccccc1 | - | - | - | - | - | - | . | .
CCCNC(=O)Nc1cccc(NC(C)=O)c1 | - | - | - | - | - | - | . | .
CC12CCCC[C@@H]1CCC1C2CCC2(C)C1CC[C@@]2(O)CNCCO (stereo not given in full) | - | - | - | 25 | - | - | - | -
O=C(NCc1cccc(C(F)(F)F)c1)O[C@H]1CC[C@@]23CCCN2C(=O)CCC[C@H]3C1 | . | . | . | - | . | . | . | .
O=c1nc(NCc2ccccc2Cl)cn[nH]1 | - | - | - | 25 | - | - | - | -
O=C(O)c1cccc(Nc2ccc3nonc3c2[N+](=O)[O-])c1 | - | - | - | 20 | - | - | - | -
COc1ccc2ccccc2c1C=NNC(=O)CN1CCN(Cc2ccccc2)CC1 | . | . | . | - | . | . | . | .
CCN(CC)c1ccc(/C=N/Nc2nc3ccccc3[nH]2)cc1 | - | - | - | - | - | - | . | .
CCOC(=O)c1c(C)[nH]c(C(=O)COC(=O)/C=C/c2cccc(OC)c2OC)c1C | - | - | - | - | - | - | . | .
CCn1c(=O)n(CC(=O)N2CCCC2)c(=O)c2ccccc21 | . | . | . | - | . | . | . | .
N=C1C(c2nc3ccccc3[nH]2)=C(O)CN1c1ccccc1 | - | - | - | 22 | - | - | - | -
